This note sets out measurements from PubChem BioAssay (NCATS).

What all share (experiment): qHTS profiling for inhibitors of Plasmodium falciparum proliferation (AID 504749); also: nearly all actives have a fitted effect of over 60% in size
What all share (conditions): P. falciparum in erythrocytes, SYBR Green DNA, 72 h; series mostly up to 28.7 µM
For orientation: In qHTS, concentration-response curves come from the screen itself.

One test has as its system AA1029. An outline of the steps:
(§1)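 Infected RBCs, 0.3% parasitemia/2.5% Hct final; cpd 72 h, 37 C, 5% CO2; lysis buffer with saponin/triton/SYBR Green I, o/n RT dark; FI 485/535; norm. to artemisinin (0.29 uM) and DMSO.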

For a further test, the system named is ATS95. An outline of the steps:
as §1

A further test relates to C2A. An outline of the steps: as §1
For a further test, the system named is CP211. An outline of the steps: as §1
The test system of the next test is CP238. An outline of the steps: as §1
Another test has as its system CP252. In short, it runs like this:
as §1

Another test deals with CP256. An outline of the steps:
as §1

The next test deals with CP262. An outline of the steps:
as §1

Another test concerns CP266. An outline of the steps: as §1
A further test concerns CP268. An outline of the steps:
as §1

Another test relates to CP269. An outline of the steps: as §1
For the next test, the system named is CP305. An outline of the steps: as §1
The test system of another test is CP315. In short, it runs like this:
as §1

The next test has as its system CP325. An outline of the steps: as §1
In the next test the test system is CP329. An outline of the steps:
as §1

The test system of the next test is DIV17. In short, it runs like this: as §1
The test system of a further test is DIV30. In short, it runs like this:
as §1

The next test concerns FAB9. An outline of the steps: as §1
The next test relates to ICS. In short, it runs like this:
as §1

The test system of another test is PC26. An outline of the steps: as §1

The structures appear in SMILES notation. Results filed as inconclusive are left out. The source made the active and inactive calls. Calls follow the shape of the dose curve; as a rule, active = well fitted inhibition curve with a large enough effect; inconclusive = small, poorly fitted or top-dose-only effect; inactive = flat fitted curve, though single readings scatter.
Potency is read from the fitted curve at half-maximal effect.

Consider `C=C1CC[C@H](O)C/C1=C/C=C1\CCC[C@]2(C)[C@@H]([C@H](C)CCCC(C)C)CC[C@@H]12`, for which the Potency entry in the test with AA1029, with ATS95, in the test with C2A, in the test on CP211, in the test on CP238 and in the test with CP252 was “inactive” each time. Besides, the Potency entry with CP256, in the test on CP262, with CP266, with CP268, in the test with CP269 and with CP305 was “inactive” each time. Further, the Potency entry in the test on CP315, in the test with CP325, in the test on CP329, in the test with DIV17, with DIV30 and with FAB9 was “inactive” in each case. Besides, the Potency result in the test with PC26 was “inactive”. Also, in the test on ICS, the Potency was 10 µM (active).

As to `Cc1c(C(=O)O)c(O)cc2c1C(=O)c1c(O)c([C@H]3O[C@H](CO)[C@@H](O)[C@H](O)[C@H]3O)c(O)c(O)c1C2=O`, the Potency result with AA1029, in the test with ATS95, in the test with C2A, in the test on CP211, in the test on CP238 and in the test with CP252 was “inactive” in each case. Besides, the Potency entry in the test on CP256, in the test with CP262, in the test on CP266, in the test on CP268, in the test with CP269 and with CP305 was “inactive” in each case. The Potency result in the test with CP315, in the test with CP325, in the test with CP329, in the test on DIV17, in the test with DIV30 and in the test on FAB9 was “inactive” throughout. Further, the Potency result in the test with ICS and in the test with PC26 was “inactive” in each case.
